This is an account of results in PubChem BioAssay (Tox21).

Assay [1] in a line: qHTS assay to identify small molecule antagonists of the sonic hedgehog signaling (Shh) pathway (AID 1259369; calls by dose curve; note: nearly all actives have a fitted effect of over 45% in size; note: potency is the fitted concentration of half-maximal effect). In a few lines: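 NIH/3T3-derived 3T3Gli1-Luc cells with stably integrated Gli1-Luc reporter were preincubated 4hr at 37 C, then given compounds in DMSO plus Shh conditioned medium and incubated 24hr. Firefly luciferase luminescence read after 30min reagent at room temperature.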
Background: In qHTS, concentration-response curves come from the screen itself.

Assay [2] can be described thus: qHTS assay to identify small molecule agonists of the androgen receptor (AR) signaling pathway in the presence of an antagonist - cell viability counter screen (AID 1259379). Note: series mostly up to about 92 µM; nearly all actives have a fitted effect of over 25% in size. In a few lines:
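MDA-kb2 human breast carcinoma cells (stable MMTV-luciferase, AR/GR responsive) were seeded 3,000 cells/well, pre-incubated 5 hr at 37C without CO2, then given 3.0uM nilutamide and compounds at 15 concentrations for 16 hr. Viability was read by CellTiter-Fluor fluorescence.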

Assay [3] in a line: qHTS assay to identify small molecule agonists of the estrogen receptor beta (ER-beta) signaling pathway - cell viability counter screen (AID 1259380). Note: nearly all actives have a fitted effect of over 30% in size. In a few lines: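 ER-beta-UAS-bla HEK293T cells in medium with 2% charcoal-stripped FBS were preincubated 6 hr at 37C, dosed with compound in DMSO for 16 hr, then after the bla read, CellTiter-Glo was added for 30 min at room temperature; luminescence recorded.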

A short description of assay [4]: qHTS assay to identify small molecule antagonists of the estrogen receptor beta (ER-beta) signaling pathway - cell viability counter screen (AID 1259382). Note: series mostly up to about 92 µM; nearly all actives have a fitted effect of over 55% in size. In a few lines: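 ER-beta-UAS-bla HEK293T cells (2,000/well, 2% charcoal-stripped FBS) were pre-incubated 6 hr at 37C, then given compound plus 1nM final 17-beta-estradiol for 16 hr. Viability was read in the same wells by CellTiter-Glo luminescence after 30 min at room temperature.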

In assay [5] the target is Estrogen receptor (Homo sapiens) (UniProt P03372). Nature of the assay: qHTS assay to identify small molecule agonists of the estrogen receptor alpha (ER-alpha) signaling pathway in the presence of an antagonist (AID 1259383; calls by dose curve; note: top concentration of the series differs between compounds; nearly all actives have a fitted effect of over 15% in size). An outline of the steps:
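VM7Luc4E2 cells (endogenous full-length ER-alpha, 4×ERE-luciferase) were precultured 5 days in phenol red-free medium with 10% charcoal-stripped FBS, given 10.0nM ICI-182,780 (final), then treated with compounds at 15 concentrations for 22hr at 37C; luminescence read with ONE-Glo.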

A short description of assay [6]: qHTS assay to identify small molecule agonists or antagonists of the thyroid stimulating hormone receptor (TSHR) signaling pathway - wild type cell line counter screen (AID 1259384; calls by dose curve). An outline of the steps:
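Wild-type Hek293 cells, 800/well, 18 h at 37C, then compound with Ro20-1724 for 30 min RT. cAMP by HTRF (cAMP-d2/anti-cAMP cryptate), 1 h RT, fluorescence read. 15 concentrations, triplicates.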

Assay [7] in a line: qHTS assay to identify small molecule agonists of the estrogen receptor alpha (ER-alpha) signaling pathway in the presence of an antagonist - cell viability counter screen (AID 1259386). For activity change, negative = cytotoxicity: series mostly up to about 92 µM.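 Note: cells exposed to compounds for 22 h at 37 °C before the viability read; nearly all actives have a fitted effect of over 30% in size.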 Note: potency is the fitted concentration of half-maximal effect. An outline of the steps: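 VM7Luc4E2 cells (endogenous full-length ER-alpha, 4×ERE-luciferase) were held 5 days in phenol red-free medium with 10% charcoal-stripped FBS, plated, then given 10.0nM ICI-182,780 and compounds at 15 concentrations for 22hr at 37C; viability read by CellTiter-Fluor fluorescence.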

Assay [8] has as its target Progesterone receptor (Homo sapiens) (UniProt P06401). The experiment in a line: qHTS assay to identify small molecule agonists of the progesterone receptor (PR) signaling pathway (AID 1346784; calls by dose curve; note: nearly all actives have a fitted effect of over 30% in size). An outline of the steps: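 Fluorescence from LiveBLAzer B/G FRET substrate cleavage (2 hr, RT) reported PR activation in PR-UAS-bla HEK 293T cells treated 16 hr at 37C/5% CO2 with compounds; medium contained 2% charcoal-stripped FBS.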

The target is the same in assay [9]. Nature of the assay: qHTS assay to identify small molecule antagonists of the progesterone receptor (PR) signaling pathway (AID 1346795; active = well fitted inhibition curve with a large enough effect in the signal ratio in the repeat runs, not every such curve was filed as active; the % refers to the signal ratio). In a few lines:
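Fluorescence intensity measured 2 hr after adding beta-lactamase FRET substrate to PR-UAS-bla HEK293T cells that had been co-treated 16 hr with compound and 1 nM R5020 (final concentration) in 2% charcoal-stripped FBS.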

Assay [10] can be described thus: qHTS assay to identify small molecule antagonists of the progesterone receptor (PR) signaling pathway - cell viability counter screen (AID 1346798). Note: series mostly up to about 92 µM; nearly all actives have a fitted effect of over 50% in size. In a few lines:
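CellTiter-Glo luminescence; PR-UAS-bla HEK293T, 3,000 cells/well; compound + R5020, 16 hr, 37C/5% CO2; 30 min RT before read.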

Assay [11] can be described thus: qHTS assay to identify small molecule agonists of the progesterone receptor (PR) signaling pathway - cell viability counter screen (AID 1346799; calls by dose curve; note: nearly all actives have a fitted effect of over 45% in size). An outline of the steps:
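In parallel with the beta-lactamase readout, cytotoxicity toward PR-UAS-bla HEK293T cells was measured by CellTiter-Glo luminescence following 16 hr compound incubation in 2% charcoal-stripped FBS medium.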

Assay [12] can be described thus: qHTS assay to identify small molecule antagonists of the TGF-beta/Smad signaling pathway - cell viability counter screen (AID 1346824). Note: nearly all actives have a fitted effect of over 50% in size. In a few lines:
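SBE-bla HEK 293T cells, incubated overnight, then compound plus 0.25 ng/mL TGF-beta1 (stock added) for 5 hr at 37 C. Viability was read in the same wells by CellTiter-Glo luminescence after 30 min at room temperature.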

Assay [13] in a line: qHTS assay to identify small molecule agonists of the TGF-beta/Smad signaling pathway - cell viability counter screen (AID 1346829). Note: top concentration of the series differs between compounds; nearly all actives have a fitted effect of over 45% in size. An outline of the steps:
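Here the cytotoxicity of library compounds is measured in SBE-bla HEK 293T cells treated for 5 hr, using CellTiter-Glo added to wells already read for the beta-lactamase reporter.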

Assay [14] is described as follows: qHTS assay to identify small molecule agonists of the TGF-beta/Smad signaling pathway (AID 1346859; active = well fitted activation curve with a large enough effect in the signal ratio in the repeat runs, not every such curve was filed as active; the % refers to the signal ratio; note: series mostly up to about 77 µM). An outline of the steps: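 After overnight seeding, SBE-bla HEK 293T cells are dosed with compounds in DMSO and kept 5 hr at 37 C, 5% CO2. LiveBLAzer-type FRET substrate is then applied for 2 hr at room temperature.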
Assay [15] addresses Thyrotropin-releasing hormone receptor (Homo sapiens) (UniProt P34981). The experiment in a line: qHTS assay to identify small molecule antagonists of the thyrotropin-releasing hormone receptor (TRHR) signaling pathway (AID 1346877; active = well fitted inhibition curve with a large enough effect in the repeat runs, not every such curve was filed as active; note: series mostly up to about 51 µM). In a few lines:
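TRHR-expressing HEK293 cells were seeded, cultured 18 h at 37 °C, then loaded with calcium dye for 2 h. Compounds were pre-incubated 5 min at room temperature before 1 nM TRH (final) was added, and kinetic fluorescence was recorded for 3 min.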

For assay [16] the target is unchanged. The experiment in a line: qHTS assay to identify small molecule agonists of the thyrotropin-releasing hormone receptor (TRHR) signaling pathway (AID 1346891; calls by dose curve; note: series mostly up to about 58 µM). In a few lines: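 Compounds were tested as agonists at 15 concentrations, in triplicate, on TRHR-Hek293 cells; calcium-sensitive dye fluorescence was recorded for 3 min following addition.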
Assay [17] concerns the target Thyrotropin receptor (Homo sapiens) (UniProt P16473). The experiment in a line: qHTS assay to identify small molecule antagonists of the thyroid stimulating hormone receptor (TSHR) signaling pathway (AID 1259385; calls by dose curve; note: nearly all actives have a fitted effect of over 20% in size). An outline of the steps:
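TSHR-HEK293 cells (800/well) plated 18 h, then compounds with Ro20-1724 and TSH at 1.5 ng/mL final, 30 min at room temperature. cAMP quantified by HTRF (cAMP-d2/anti-cAMP-cryptate, 1 h); 15 concentrations in triplicate.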

In assay [18] the target is Estrogen receptor beta (Homo sapiens) (UniProt Q92731). Nature of the assay: qHTS assay to identify small molecule antagonists of the estrogen receptor beta (ER-beta) signaling pathway (AID 1259378; active = well fitted inhibition curve with a large enough effect in the signal ratio in the repeat runs, not every such curve was filed as active; the % refers to the signal ratio). In a few lines:
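ER-beta-UAS-bla HEK293T cells in 2% charcoal-stripped FBS medium treated with compound plus 1nM final 17-beta-estradiol for 16 hr at 37C. Beta-lactamase reporter read by FRET substrate fluorescence after 2 hours at room temperature.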

Assay [19] concerns the target Androgen receptor (Homo sapiens) (UniProt P10275). Nature of the assay: qHTS assay to identify small molecule agonists of the androgen receptor (AR) signaling pathway in the presence of an antagonist (AID 1259381; calls by dose curve; note: nearly all actives have a fitted effect of over 15% in size). An outline of the steps:
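MDA-kb2 human breast carcinoma cells carrying an MMTV-luciferase reporter (AR- and GR-responsive) were treated with compounds at 15 concentrations plus 3.0uM final nilutamide for 16hr at 37C without CO2; luminescence was read after ONE-Glo addition.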

Unmarked numbers belong to inactive results. Records with an inconclusive call do not appear. Calls of active or inactive are those of the source. Unless noted, calls come from the whole dose curve; as a rule, active = well fitted curve in the direction sought with a large enough effect in the repeat runs; inconclusive = weak or mixed curves; inactive = no such curve, though single readings can be large; an effect the other way counts as inactive or inconclusive.
% is set by controls: 0 for no effect and ±100 for the full control effect.

Progesterone receptor (Homo sapiens), sequence (P06401 whole entry, looked up): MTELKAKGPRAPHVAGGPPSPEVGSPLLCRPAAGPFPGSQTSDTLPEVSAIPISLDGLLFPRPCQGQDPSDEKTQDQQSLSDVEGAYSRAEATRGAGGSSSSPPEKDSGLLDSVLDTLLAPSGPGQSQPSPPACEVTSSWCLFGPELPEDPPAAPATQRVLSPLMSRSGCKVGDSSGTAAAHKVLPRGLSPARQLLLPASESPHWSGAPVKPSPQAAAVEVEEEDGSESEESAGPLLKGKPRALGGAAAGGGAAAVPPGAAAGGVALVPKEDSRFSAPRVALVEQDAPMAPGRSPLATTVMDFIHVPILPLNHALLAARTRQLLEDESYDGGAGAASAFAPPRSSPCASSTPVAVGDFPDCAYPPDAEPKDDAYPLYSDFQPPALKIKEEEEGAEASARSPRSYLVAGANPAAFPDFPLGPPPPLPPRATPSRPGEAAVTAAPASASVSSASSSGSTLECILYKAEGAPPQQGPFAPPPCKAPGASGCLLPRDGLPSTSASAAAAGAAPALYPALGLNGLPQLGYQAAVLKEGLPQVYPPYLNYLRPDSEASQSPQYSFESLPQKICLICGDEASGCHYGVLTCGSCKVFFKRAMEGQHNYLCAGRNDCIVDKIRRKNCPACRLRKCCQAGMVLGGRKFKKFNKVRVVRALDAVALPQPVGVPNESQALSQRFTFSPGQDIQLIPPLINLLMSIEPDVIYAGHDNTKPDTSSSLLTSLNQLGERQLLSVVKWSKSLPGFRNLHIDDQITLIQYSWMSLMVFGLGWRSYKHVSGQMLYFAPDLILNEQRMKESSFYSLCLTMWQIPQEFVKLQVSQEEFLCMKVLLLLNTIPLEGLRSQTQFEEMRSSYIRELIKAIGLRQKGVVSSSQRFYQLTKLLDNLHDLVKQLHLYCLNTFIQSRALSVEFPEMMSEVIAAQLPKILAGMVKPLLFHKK
Estrogen receptor (Homo sapiens), sequence (P03372 whole entry, looked up): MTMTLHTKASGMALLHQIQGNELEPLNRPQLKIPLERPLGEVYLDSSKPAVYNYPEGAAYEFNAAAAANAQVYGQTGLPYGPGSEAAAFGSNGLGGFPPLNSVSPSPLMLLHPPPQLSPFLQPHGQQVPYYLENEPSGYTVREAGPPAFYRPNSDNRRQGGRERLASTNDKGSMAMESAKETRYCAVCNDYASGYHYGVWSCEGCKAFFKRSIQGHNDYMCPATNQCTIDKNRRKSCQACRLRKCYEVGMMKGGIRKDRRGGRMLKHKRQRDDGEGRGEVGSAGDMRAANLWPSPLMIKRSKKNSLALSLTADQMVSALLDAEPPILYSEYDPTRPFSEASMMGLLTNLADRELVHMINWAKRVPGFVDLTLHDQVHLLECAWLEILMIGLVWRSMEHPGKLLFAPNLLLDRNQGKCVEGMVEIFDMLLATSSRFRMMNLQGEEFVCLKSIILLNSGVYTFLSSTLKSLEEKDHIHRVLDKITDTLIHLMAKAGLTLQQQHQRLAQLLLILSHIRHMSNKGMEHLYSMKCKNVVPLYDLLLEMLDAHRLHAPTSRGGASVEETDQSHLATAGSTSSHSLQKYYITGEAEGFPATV
Thyrotropin-releasing hormone receptor (Homo sapiens), sequence (P34981 whole entry, looked up): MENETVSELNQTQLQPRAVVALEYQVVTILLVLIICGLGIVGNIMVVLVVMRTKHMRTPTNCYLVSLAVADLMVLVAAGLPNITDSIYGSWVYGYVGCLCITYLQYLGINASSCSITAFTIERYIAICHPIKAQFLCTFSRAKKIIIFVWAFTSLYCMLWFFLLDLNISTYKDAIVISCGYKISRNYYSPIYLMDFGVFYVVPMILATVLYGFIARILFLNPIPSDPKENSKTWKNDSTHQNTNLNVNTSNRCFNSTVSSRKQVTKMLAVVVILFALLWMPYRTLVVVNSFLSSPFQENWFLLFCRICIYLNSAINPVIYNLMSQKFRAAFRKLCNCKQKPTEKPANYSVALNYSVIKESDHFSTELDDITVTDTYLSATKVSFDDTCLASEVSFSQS
Estrogen receptor beta (Homo sapiens), sequence (Q92731 whole entry, looked up): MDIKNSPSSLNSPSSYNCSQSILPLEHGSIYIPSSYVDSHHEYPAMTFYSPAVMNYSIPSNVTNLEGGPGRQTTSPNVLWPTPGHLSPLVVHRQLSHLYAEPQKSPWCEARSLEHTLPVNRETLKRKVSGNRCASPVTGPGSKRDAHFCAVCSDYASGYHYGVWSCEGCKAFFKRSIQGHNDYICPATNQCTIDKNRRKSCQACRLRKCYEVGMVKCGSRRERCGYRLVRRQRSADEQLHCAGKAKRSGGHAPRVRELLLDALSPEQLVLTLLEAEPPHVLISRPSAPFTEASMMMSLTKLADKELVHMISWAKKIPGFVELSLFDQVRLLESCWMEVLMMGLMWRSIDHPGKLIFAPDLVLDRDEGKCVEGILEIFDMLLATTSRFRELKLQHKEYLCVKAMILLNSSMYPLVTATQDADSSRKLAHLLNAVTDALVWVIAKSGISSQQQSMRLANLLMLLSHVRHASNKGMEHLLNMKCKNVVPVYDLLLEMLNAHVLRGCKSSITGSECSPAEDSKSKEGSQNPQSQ
Thyrotropin receptor (Homo sapiens), sequence (P16473 whole entry, looked up): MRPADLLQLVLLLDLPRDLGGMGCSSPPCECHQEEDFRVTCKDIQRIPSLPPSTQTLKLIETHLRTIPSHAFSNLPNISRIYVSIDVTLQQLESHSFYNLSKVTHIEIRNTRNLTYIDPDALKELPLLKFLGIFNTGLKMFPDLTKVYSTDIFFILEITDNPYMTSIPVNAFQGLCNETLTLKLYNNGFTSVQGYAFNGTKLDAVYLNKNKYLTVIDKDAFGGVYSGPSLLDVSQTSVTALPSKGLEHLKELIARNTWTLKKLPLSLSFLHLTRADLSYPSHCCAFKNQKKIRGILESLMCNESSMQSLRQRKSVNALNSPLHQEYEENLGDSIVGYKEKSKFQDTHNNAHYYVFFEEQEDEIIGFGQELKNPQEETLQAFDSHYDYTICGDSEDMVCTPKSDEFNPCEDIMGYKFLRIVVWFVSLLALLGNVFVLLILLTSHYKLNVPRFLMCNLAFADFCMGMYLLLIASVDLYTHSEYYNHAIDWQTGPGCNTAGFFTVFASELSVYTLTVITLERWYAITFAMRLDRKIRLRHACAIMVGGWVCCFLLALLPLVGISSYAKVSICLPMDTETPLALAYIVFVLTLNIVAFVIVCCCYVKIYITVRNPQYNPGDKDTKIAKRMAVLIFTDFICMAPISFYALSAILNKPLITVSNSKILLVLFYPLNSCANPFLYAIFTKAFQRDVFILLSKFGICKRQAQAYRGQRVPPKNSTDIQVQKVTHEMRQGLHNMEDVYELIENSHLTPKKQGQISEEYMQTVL
Androgen receptor (Homo sapiens), sequence (P10275 whole entry, looked up): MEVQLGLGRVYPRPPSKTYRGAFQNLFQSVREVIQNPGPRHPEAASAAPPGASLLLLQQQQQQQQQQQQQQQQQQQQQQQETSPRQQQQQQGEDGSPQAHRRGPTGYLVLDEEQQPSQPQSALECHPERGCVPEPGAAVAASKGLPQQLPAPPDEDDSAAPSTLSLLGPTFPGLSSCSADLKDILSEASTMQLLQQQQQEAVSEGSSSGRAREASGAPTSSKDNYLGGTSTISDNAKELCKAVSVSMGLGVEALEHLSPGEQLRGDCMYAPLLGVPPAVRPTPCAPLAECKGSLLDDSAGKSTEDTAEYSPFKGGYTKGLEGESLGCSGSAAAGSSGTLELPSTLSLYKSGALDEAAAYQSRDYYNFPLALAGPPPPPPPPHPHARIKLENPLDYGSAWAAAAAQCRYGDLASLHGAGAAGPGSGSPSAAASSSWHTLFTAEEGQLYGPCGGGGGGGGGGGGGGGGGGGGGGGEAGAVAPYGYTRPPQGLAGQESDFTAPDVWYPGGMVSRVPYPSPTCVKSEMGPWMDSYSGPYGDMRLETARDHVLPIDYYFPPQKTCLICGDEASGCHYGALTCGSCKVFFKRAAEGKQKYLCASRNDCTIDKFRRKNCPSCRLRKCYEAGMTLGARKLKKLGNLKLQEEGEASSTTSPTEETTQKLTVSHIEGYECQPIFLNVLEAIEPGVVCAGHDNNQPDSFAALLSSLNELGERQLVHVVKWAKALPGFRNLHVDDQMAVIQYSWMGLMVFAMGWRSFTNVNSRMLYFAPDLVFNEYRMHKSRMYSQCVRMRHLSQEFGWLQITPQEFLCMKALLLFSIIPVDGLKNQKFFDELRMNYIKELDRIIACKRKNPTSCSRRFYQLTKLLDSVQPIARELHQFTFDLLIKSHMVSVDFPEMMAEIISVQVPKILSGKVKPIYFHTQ

`CCCCC(CC)COC(=O)CCCCCCCCC(=O)OCC(CC)CCCC` (configuration not stated): the Potency result in [1], in [2], in [3], in assay [4], in [5] and in [6] was “inactive” each time. In addition, the Potency entry in assay [7], in [8], in assay [9], in [10], in assay [11] and in assay [12] was “inactive” in each case. Besides, the Potency result in assay [14] and in [16] was “inactive” throughout. Besides, the result in assay [13] and in assay [15] was inactive.

As for `CC[N+](C)(CC)CCOC(=O)C(O)(c1ccccc1)C1CCCCC1` (configuration not stated), the Potency entry in [1], in assay [2], in assay [3], in assay [4], in [5] and in assay [6] was “inactive” throughout. Also, the Potency entry in [17], in [8], in assay [9], in [10], in [11] and in assay [12] was “inactive” in each case. Besides, in [14], the Potency result is “inactive”. The outcome in assay [13] was inactive.

As for `C=CC1CC2C=CC1C2` (configuration not stated), the Potency entry in assay [1], in assay [2], in assay [3], in assay [4], in [5] and in assay [7] was “inactive” in each case. In addition, the Potency entry in assay [8], in [9], in assay [10], in [11], in assay [12] and in assay [14] was “inactive” throughout. For the same compound, the Potency result in assay [16] was “inactive”. For the same compound, in assay [13], the outcome was inactive.

`C/C=C/C(=O)CC`: the Potency in assay [1] is 5.9 µM (active). Also, the activity change, negative = cytotoxicity was 0.797% [at 19 µM] in assay [2]; 5.9% [at 19 µM] in assay [3]; 2.99% [at 19 µM] in assay [4]; 2.64% [at 19 µM] in [7]; -14.3% [at 19 µM] in assay [11]; -6.07% [at 15.8 µM] in assay [13]. The Potency entry in assay [5] is “inactive”. In addition, the cAMP activity change in [6] was -0.0314% [at 18.9 µM, hits give high values]. Also, the activation is 0.707% [at 19 µM] in assay [8], 4.38% [at 15.8 µM] in [14] and -0.663% [at 11.8 µM] in assay [16]. Moreover, the activity change, negative = inhibition in assay [9] is -21.4% [at 18.9 µM]. For the same compound, the viability change, negative = cytotoxic in [12] is -21.1% [at 15.8 µM].

Take `COc1cc2nc(N(C)CCCNC(=O)C3CCCO3)nc(N)c2cc1OC` (configuration not stated): the Potency was 13.3 µM (active) in assay [1] and 23.7 µM (active) in [7]. Moreover, the Potency result in assay [18], in assay [3], in assay [4], in [5], in [6] and in assay [17] was “inactive” each time. Further, the Potency entry in assay [9], in assay [12], in [14] and in assay [16] was “inactive” throughout. Besides, the compound was classed as inactive in assay [13].

For `CCN(CC)c1ccc(C(=C2C=CC(=[N+](CC)CC)C=C2)c2cc(S(=O)(=O)O)ccc2S(=O)(=O)[O-])cc1`, the Potency in [1] is 2.66 µM (active); in assay [7], 23.7 µM (active). Besides, the Potency result in assay [18], in assay [19], in assay [8], in assay [9], in assay [10] and in assay [11] was “inactive” throughout. The Potency result in assay [14] and in assay [16] was “inactive” each time. Moreover, in [15], the outcome was inactive.

Take `O=C1c2ccccc2S(=O)(=O)N1CCCCN1CCN(c2ncccn2)CC1`: the Potency result in assay [1], in [2], in assay [3], in assay [4], in assay [5] and in assay [6] was “inactive” in each case. Also, the Potency entry in assay [7], in assay [8], in [9], in assay [10], in [11] and in assay [12] was “inactive” in each case. In [14], the Potency entry was “inactive”. Further, the result in assay [13] and in [15] was inactive.
